# Source: PubChem BioAssay
# MARV entry inh: qHTS for inhibitors of binding or entry into cells for Marburg Virus; hit rate 1.8% among 300,000; Potency, µM (top dose mostly 37.8 µM), for inactives: top-dose activity change, negative = inhibition, hits mostly inhibitors; AID 540276, 2011; Marburg virus pseudotyped entry inhibition, cell reporter; calls by dose curve; tested in HEK293 cells; also: potency is read from the fitted curve at half-maximal effect
# Lassa entry inh: qHTS for Inhibitors of binding or entry into cells for Lassa Virus; Lassa virus pseudotype entry inhibition, cell reporter; Potency, µM (series often up to 37.9 µM), inactives show at the top dose activity change, negative = inhibition, hits mostly inhibitors; hit rate 1.2% among 300,000; AID 540256, 2011; calls by dose curve; tested in HEK293 cells; also: potency is read from the fitted curve at half-maximal effect; nearly all actives have a fitted effect of over 50% in size
# VACV mCherry inh: qHTS for Stage-Specific Inhibitors of Vaccinia Orthopoxvirus: mCherry Reporter Primary qHTS; Vaccinia virus mCherry reporter infection, fluorescence; Potency, µM (top dose mostly 36.5 µM), inactives show at the highest dose activity change, negative = inhibition, hits mostly inhibitors; hit rate 0.63% among 310,000; calls by dose curve; tested in A549 cells; also: potency is read from the fitted curve at half-maximal effect; nearly all actives have a fitted effect of over 35% in size
# Vaccinia Venus: qHTS for Stage-Specific Inhibitors of Vaccinia Orthopoxvirus: Venus Reporter Primary qHTS | Vaccinia virus Venus reporter expression, fluorescence | Potency, µM (top dose mostly 36.5 µM), for the others: at the top dose activity change, negative = inhibition, actives largely listed as inhibitors | hit rate 0.46% among 330,000 | AID 720580, 2013; calls by dose curve; tested in A549 cells; also: potency is read from the fitted curve at half-maximal effect; nearly all actives have a fitted effect of over 30% in size
# FMDV antiviral: High Throughput Screening for Foot and Mouth Disease Virus Antivirals; FMDV antiviral cell-based qHTS; Potency, µM (titrated, usually from 57.9 µM), for inactives: at the highest dose activity change, negative = inhibition, most hits filed as inhibitors; hit rate 1.2% among 410,000; AID 1159524, 2015; calls by dose curve; tested in HEK293T cells; also: read-out not given here; potency is read from the fitted curve at half-maximal effect; nearly all actives have a fitted effect of over 45% in size
# HCMV antiviral: qHTS Assay for inhibitors of the human cytomegalovirus (HCMV) | HFF cells, HCMV-luciferase reporter, 72 h; hits give low values | activity change, negative = inhibition, % at 57.5 µM | hit rate 4.5% among 410,000 | AID 1259415, 2018; in the data active = activity change below about -60%; inconclusive = no clear call, values can overlap the other calls; inactive = above about -39%
#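 Steps: HFFs plated, 16 h 37C; compounds added; HCMV-luciferase added to MOI 1 PFU/cell; 72 h 37C; OneGlo reagent, 5 min room temperature; luminescence read, normalized to controls.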
# Active calls of the source: *; i = inactive; u = inconclusive; x = no result shown; [ ] = remark or other dose. Shown are actives, neighbours in structure and some others; about 6.5% of the full set was active somewhere. % is scaled to controls: 0 for no effect and ±100 for the full control effect.
SMILES,MARV entry inh,Lassa entry inh,VACV mCherry inh,Vaccinia Venus,FMDV antiviral,HCMV antiviral
CC(=O)Nc1nc(-c2ccc3c(c2)CCN3C(=O)C2CC2)c(C)s1,u,14%[46.1 µM],-16%,-17%,52%,-98*
COc1ccc(CC(=O)NCc2ccc3c(c2)cc(C)n3C)cc1OC,x,x,i,-11%,u,-14
COC(=O)CSC1=C(C#N)C(c2ccc3c(c2)OCO3)C2=C(CCCC2=O)N1 (stereo not given),-7%,-4%,x,-19%,-27%,x
CCCCCCN1Cc2ccccc2C1,u,-2%,x,1%,-8%,-17
CC1Cc2ccccc2N1C(=O)CN1CCC(n2nnc3cc(C(F)(F)F)ccc32)CC1 (stereo not given),u,-30%,-28%,u,20µM*,-39
Cc1ccc(NC(=O)CCN2CCN(C/C=C/c3ccccc3)CC2)cc1C,u,-5%,i,-26%,0%,-22
COc1ccc(C(=O)Nc2ccc3[nH]ccc3c2)cc1,u,1.4µM*,u,-25%,8.9µM*,42
O=C(NN/C(=N/S(=O)(=O)c1ccc(Cl)cc1)c1ccccc1)c1ccc(O)cc1,20µM*,u,-15%,-7%,95%,60
O=C(CSc1ccccc1)NCc1ccccc1,10%,13%,-6%,-22%,22%,28
O=C(O)CCCCCn1c(O)c(C=C2N=c3ccccc3=N2)sc1=S,u,0%,-18%,-20%,-6%,-80*
O=S(=O)(NC1CC1)c1ccc(S(=O)(=O)N2CCc3ccccc32)cc1,-25%,-23%,-24%,-21%,u,-81*
Clc1ccc(-n2ncc3c(N4CCCC4)ncnc32)cc1,u,u,-2%,-11%,10µM*,-66*
CC(C)c1ccc(NC(=O)CSC2=Nc3ccccc3C3=NC(CCC(=O)NCc4cccs4)C(=O)N23)cc1 (stereo not given),x,-2%[46.1 µM],-21%,-20%,0%,-14
O=C(N/N=C/C=C/c1ccccc1[N+](=O)[O-])c1cccs1,u,9%,-2%,-17%,21%,u
Cc1nn(C(C)C(=O)c2cccc(Cl)c2)c(C)c1[N+](=O)[O-] (stereo not given),3%[46.1 µM],5%,u,5%,-12%,-7
CSc1ccccc1NC(=O)c1cc(S(=O)(=O)N(C)C)ccc1N1CCCC1,-2%,-10%,-11%,-11%,-25%,-31
CN(C)S(=O)(=O)c1ccc(C(=O)Nc2ccc(F)cc2F)cc1,x,x,i,-18%,3%,28
Cc1nc(NCCN2CCOCC2)c2oc3ccccc3c2n1,8%,-11%,i,-5%,-8%,8
Nc1nc(-c2ccc3c(c2)OCCO3)cs1,-16%,7%,-18%[1.46 µM],7.1µM*,34%,78
COc1ccc(CN2CCC(n3cc(C(=O)N4CCCCC4)nn3)CC2)c(OC)c1,x,x,-12%,-9%,-10%,x
CN(C)c1ccc(C=NC2CCc3ccccc32)cc1 (stereo not given),x,x,12%,-15%,x,x
CCc1nc2ccccc2nc1N1CCN(S(=O)(=O)c2ccc(Cl)cc2)CC1,11µM*,u,i,-18%,u,0
CN(C)c1ccc(-c2nn3c(-c4ccccc4Cl)nnc3s2)cc1,-33%,u,-11%,-22%,-11%,-74*
O=C(c1ccc(Cl)c(S(=O)(=O)N2CCCC2)c1)N1CCN(c2ccccc2)CC1,u,u,-19%,-14%,0%,u
O=C(c1ccccc1)c1nc[nH]c1C(=O)Nc1ccccc1,-26%,u,x,-13%,4%,-65*
SMILES,MARV entry inh,Lassa entry inh,VACV mCherry inh,Vaccinia Venus,FMDV antiviral,HCMV antiviral
C/C(CCN1CCCc2nc(C)c(C)cc21)=N\OC[C@@H](O)[C@H]1O[C@@H]2OC(C)(C)O[C@@H]2[C@H]1O,-8%[14.2 µM],x,x,x,x,x
CCn1cc(S(=O)(=O)NCCc2ccc(OC)c(OC)c2)cn1,x,x,x,x,-6%,-20
CN1CCC(=C2c3ccccc3C=Cc3ccccc32)CC1,7.1µM*,8.2µM*,i,-9%,u,31
COc1ccc(CN2CCC3(CCC(CNC(=O)C4CCCO4)O3)CC2)c(C)c1C (stereo not given),x,x,-1%,45%,-16%,x
NC(=S)N/N=C1\CC(n2nnn(-c3cccc(Cl)c3)c2=S)C2COC1O2 (stereo not given),u,-14%,11µM*,u,-20%,-24
CCN1CCN(c2nc3c(c(=O)[nH]c(=O)n3C)n2CCSc2nc3ccccc3s2)CC1,5%,x,-11%,-9%,-18%,33
COc1ccc(C2c3c(-c4ccccc4O)n[nH]c3C(=O)N2CCc2ccc(OC)c(OC)c2)cc1 (stereo not given),u,5µM*,u,-30%,u,-32
O=C(Nc1ccc(OC(F)(F)F)cc1)Nc1cccnc1,x,x,x,x,43%,23
CN1CCN(CCOCCOc2ccc(Br)cc2Cl)CC1,x,x,x,x,-25%,15
Cn1nnnc1Sc1ncnc2scc(-c3ccc(Cl)cc3)c12,x,x,x,x,20µM*,-98*
O=[N+]([O-])c1cc(-c2nc(-c3ccccc3)no2)ccc1N1CCCC1,-6%[46.1 µM],8%[46.1 µM],-25%,u,-12%,-80*
COc1cc(/C=C/c2ccc3cccc(O)c3n2)c(Br)cc1O,x,x,x,x,x,-98*
Cc1ccc(OCC(=O)Nc2cccnc2Cl)cc1C,27%[46.1 µM],6%,-7%,-1%,57%,-61*
CCOC(=O)CNC(=O)c1cc2c(=O)oc3ccccc3c2s1,-5%[46.1 µM],12%[46.1 µM],-10%,10%,-4%,2
CCN(CC)S(=O)(=O)c1cc(NC(=O)Cc2ccsc2)ccc1C,-17%,0.46µM*,u,u,0%,-28
Cc1ccc(OCC(=O)Nc2ccc(C(=O)Nc3ccccc3C(=O)O)cc2)cc1C,x,x,i,-14%,11%,-8
COC(=O)C1=CN(c2ccc(OC)cc2)C=C(C(=O)OC)C1c1cc(OC)c(OC)cc1OC,-9%,0.63µM*,-5%,-7%,-14%,54
COc1ccc(C2=Nc3ccccc3N(C(=O)c3ccc4ncccc4c3)C2C(=O)NC(C)(C)C)cc1 (stereo not given),x,x,-7%,-10%,11%,199
Cc1nc(-c2ccc(S(=O)(=O)N(Cc3ccccc3)C(C)C)cc2)co1,x,-14%[46.1 µM],-12%,-8%,-19%,-12
